# Bioassay records: PubChem BioAssay, National Center for Advancing Translational Sciences (NCATS)
# DRD3 antagonist: D3 dopamine receptor (human) antagonism; D3R cells, DiscoveRx beta-arrestin luminescence, antagonist mode; stronger effect = lower value; P35462; 2.5% of 360,000 active; max response, negative = inhibition, %; in the data active = max response below about -50%; inconclusive = no clear call, values can overlap the other calls; also: % is scaled to controls: 0 for no effect and ±100 for the full control effect
# Target sequence (P35462 whole entry, looked up): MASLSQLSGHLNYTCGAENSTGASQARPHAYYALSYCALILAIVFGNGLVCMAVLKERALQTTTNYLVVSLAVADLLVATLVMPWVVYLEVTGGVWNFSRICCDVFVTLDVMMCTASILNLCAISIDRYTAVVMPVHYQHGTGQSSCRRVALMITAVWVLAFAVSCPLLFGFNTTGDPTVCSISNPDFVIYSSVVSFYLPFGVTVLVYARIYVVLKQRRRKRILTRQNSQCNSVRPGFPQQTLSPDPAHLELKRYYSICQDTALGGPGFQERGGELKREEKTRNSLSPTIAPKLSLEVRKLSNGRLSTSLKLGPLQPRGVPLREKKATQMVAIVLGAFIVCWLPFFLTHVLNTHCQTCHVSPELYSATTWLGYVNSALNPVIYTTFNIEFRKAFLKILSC
#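 Cells expressing the human receptor were seeded at 1500 cells/well, incubated overnight at 37 degrees C in 5% CO2, then exposed to library compounds with dopamine controls for 90 minutes at 37 degrees C before luminescent detection.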
# GLP-1R agonist: GLP-1 receptor (human) agonism | HEK293 GLP-1R CRE-luciferase, luminescence, 4-6 h; cells express a hypersensitive GLP-1R form | Potency, µM (series often up to 45.6 µM), without a hit: top-dose activation, most hits filed as activators | 0.007% of 380,000 active; also: potency is read from the fitted curve at half-maximal effect; % of control where 0% means no effect
# GLP1R cytotox: cytotoxic in the GLP-1 receptor inverse agonist counter-screen | HEK293 cAMP-luciferase reporter cells, luminescence, 24 h | 0.13% of 410,000 active | Potency, µM (titrated, usually from 38.3 µM), inactives show at the highest dose activity change, negative = inhibition, usual class: inhibitors;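 also: loss of luciferase light is scored as toxicity; potency is read from the fitted curve at half-maximal effect; % is scaled to controls: 0 for no effect and ±100 for the full control effect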
#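 Cells in DMEM/10% Nu serum/1% pen-strep, 1536-well format. Pre-incubated 12 h, dosed with 23 nL compound, incubated a further 24 h. Luciferase detection, 12 min at room temp, luminescence.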
# GLP1R inv ag: GLP-1 receptor (human) inverse agonism; P43220; HEK293 GLP-1R CRE-luciferase, luminescence, 24 h; GLP-1R form is constitutively active; Potency, µM (titrated, usually from 38.3 µM), for the others: at the highest dose activity change, negative = inhibition, usual class: inhibitors; 1.6% of 410,000 active; AID 624417; also: potency is read from the fitted curve at half-maximal effect; % is scaled to controls: 0 for no effect and ±100 for the full control effect; nearly all actives have a fitted effect of over 55% in size
#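 HEK293 cells stably co-expressing a cAMP-responsive luciferase reporter and constitutively active GLP-1R were seeded, incubated 12 h, then exposed to compounds for 24 h at 37 C. Luminescence was read 12 min after detection reagent; inverse agonists lower signal.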
# D3 ag: agonists of human D3 dopamine receptor; P35462; D3R DiscoveRx beta-arrestin cells, luminescence, 90 min; max activation, %; 0.58% of 410,000 active; AID 652048; in the data active = max activation above about 30%; also: 0% is about no effect
#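 Agonist-mode cell screen: cells plated at 1500/well and incubated overnight at 37 °C, then exposed to library compounds for 90 min at 37 °C. Detection reagent was added for 30–60 min at room temperature, and luminescence was read.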
# ClpP mod: qHTS Assay for Activators of ClpP | Potency, µM (doses to about 57.5 µM), inactives show at the highest dose activity change, negative = active | ATP-dependent Clp protease proteolytic subunit (Bacillus subtilis (strain 168)), P80244 | purified B. subtilis ClpP, FRET peptide cleavage, 20 min | 1.9% of 340,000 active | AID 651965, 2013; active = well fitted falling curve with a large enough effect; inconclusive = small, poorly fitted or top-dose-only effect; inactive = no such curve, though single readings can be large or run the other way; also: potency is read from the fitted curve at half-maximal effect; the source files actives as falling curves though it sought activators and does not explain the sign; nearly all actives have a fitted effect of over 65% in size
# Target sequence (P80244 whole entry, looked up): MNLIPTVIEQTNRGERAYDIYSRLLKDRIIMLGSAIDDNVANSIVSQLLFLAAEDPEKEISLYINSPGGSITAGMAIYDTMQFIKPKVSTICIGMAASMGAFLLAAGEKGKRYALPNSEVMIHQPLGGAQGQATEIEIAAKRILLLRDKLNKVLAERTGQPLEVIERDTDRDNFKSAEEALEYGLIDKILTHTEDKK
#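 FRET quenching reversal measured ClpP activation: 10 microg/mL B. subtilis ClpP at pH 8 with the FRET-FV decapeptide, read at 430 nm after 320 nm excitation. The 20-min minus 0-min signal was scaled between DMSO/no-enzyme wells and ADEP (5.8 microM final).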
# An asterisk follows results filed as active; ? = inconclusive; · = no result given. A selection: hits, their analogues and other compounds. The true share with any hit is near 5.7%. Unless noted, calls follow the shape of the dose curve; as a rule, active = well fitted curve in the direction sought with a large enough effect; inconclusive = small, poorly fitted or top-dose-only effect, or another doubt; inactive = no such curve, though single readings can be large; an effect the other way counts as inactive or inconclusive.
SMILES,DRD3 antagonist,GLP-1R agonist,GLP1R cytotox,GLP1R inv ag,D3 ag,ClpP mod
N#CC1=C(O)C(c2ccccc2)n2c1nc(=O)c1ccccc12 (stereo not given),-14,-1%,1%,2%,-2,18µM*
Cc1cc(C(=O)N/N=C/c2cc(Cl)cc([N+](=O)[O-])c2O)c2ccccc2n1,-66*,-3%,?,?,-6,1%
CCCS(=O)(=O)NC(=O)C1(C)CCN(C(=O)c2ccccc2OC(F)(F)F)C1 (stereo not given),0,1%,4%,19%,0,0%
CN1CCN(c2nc(-c3ccccc3)nc(-c3ccccc3)c2C#N)CC1,-29,0%,-10%,-12%,-3,·
O=C(NC1CCCCC1)c1ccc2c(c1)OCO2,1,9%,-6%,11%,5,·
CCSC1=NC2(CCN(C(=O)NC3CCCCC3)CC2)N=C1c1ccc(C)cc1,·,·,-10%,14%,2,0%
COc1cc(/C=N/NC(N)=S)ccc1OCc1ccc(C)cc1,-14,19%,13µM*,?,-4,·
CC(c1ccccc1)N1C(=O)c2ccc(C(=O)Nc3ccc(Br)cc3C(=O)O)cc2C1=O (stereo not given),43,8%,-2%,3%,15,0%
C[C@@]12CCC=C[C@H]1[C@H](c1ccc(/C=C/c3ccccc3)cc1F)N(Cc1ccccc1)C2=O,-15,3%,21%,7.9µM*,-26,4%
Nc1nc2c(ncn2[C@@H]2O[C@H](CNCc3cnc(N4CCOCC4)nc3)[C@@H](O)[C@H]2O)c(=O)[nH]1,5,3%,5%,21%,4,-6%
Cc1ccc(C)c(/C=C/C(=O)c2ccccc(=O)c2O)c1,-51*,6%,?,?,-19,2%
CCCCCCCC(=O)Nc1ccc(C(=O)N/N=C/c2cccc([N+](=O)[O-])c2)cc1,21,-13%,-12%,-26%,1,28µM*
COc1cc(-c2ccc(-[n+]3nc(-c4ccccc4)nn3-c3ccc([N+](=O)[O-])cc3)c(OC)c2)ccc1-[n+]1nc(-c2ccccc2)nn1-c1ccc([N+](=O)[O-])cc1,·,-8%,·,·,-5,·
CC(C)Cn1nc(C(=O)N2CCc3ccccc32)c2ccccc2c1=O,0,2%,6%,11µM*,-3,-2%
NNC(=O)CN1C(c2ccc(Cl)cc2)=Nc2ccc(Br)cc2C1c1ccccc1 (stereo not given),-59*,-15%,3%,?,-9,-14%
COc1ccc(CNC(=O)Cn2c(=O)nc(-c3ccccc3)c3cc(Cl)ccc32)cc1OC,·,·,10%,15%,8,-1%
NC(c1csc(Nc2ccccn2)n1)c1ccccc1Cl (stereo not given),-29,12%,-1%,1%,-8,-4%
Cc1ccc(S(=O)(=O)N2CC3(O)CN(C(=O)OC(C)C)N(C(=O)OC(C)C)CC3(OC(=O)NCC3CCCCC3)C2)cc1 (stereo not given),23,-6%,8%,?,0,4%
Cc1ccc(NC(=O)c2cc3c(=O)n(Cc4cccnc4)ccc3nc2C)cc1F,·,·,0%,0%,0,9%
Cc1c(Br)cccc1NC(=O)c1sccc1-n1cccc1,-4,0%,13%,?,2,8.9µM*
COc1ccccc1NC(=O)Cn1c(=O)n(-c2ccc(C)cc2)c(=O)c2ccc(C(=O)NCc3ccco3)cc21,·,-1%,0%,-2%,4,-8%
O=C(Cc1ccc(F)cc1)Nc1nc(-c2ccc(F)cc2)cs1,23,6%,-5%,-31%,6,·
CC(C)(C)c1cc(C(=O)NNc2cc(C(F)(F)F)ccc2Cl)n(Cc2ccccc2)n1,24,3%,-81%,4µM*,11,3.2µM*
Cn1c(-c2cccc(Br)c2)cnc1NCc1cccnc1,-60*,-7%,-12%,-2%,-11,-1%
CCCCOC(=O)c1cccc(NC(=O)/C=C/c2ccccc2Cl)c1,·,·,-17%,?,5,-9%
SMILES,DRD3 antagonist,GLP-1R agonist,GLP1R cytotox,GLP1R inv ag,D3 ag,ClpP mod
CCOC(=O)c1c(C(=O)OCC)c(C)n(N2C(=O)CSC2=S)c1C,-62*,-4%,9%,10%,-2,2%
O=C1CSCc2nc3ccccc3n21,18,3%,-7%,2%,-2,2%
CC1(C(=O)Nc2cccc3ncccc23)CCN1C(=O)Cc1ccc(-c2ccccc2)cc1 (stereo not given),85,-1%,-4%,-7%,6,-10%
CCOc1ccccc1NC(=O)CCc1c(C)nc2cc(-c3ccccc3)nn2c1C,·,0%,4%,7%,6,4%
CCOc1ccc(NC(=O)CCN2CCN(c3ccccc3OC)CC2)cc1,-91*,2%,2%,-5%,-14,-2%
COc1ccc(CCC(=O)Nc2ccc(Cl)c(S(=O)(=O)N3CCCC3)c2)cc1,-8,-4%,-4%,10µM*,3,-2%
Cc1cccc(NC(=O)CCCN2C(=S)NC(C)(C)CC2C)c1C (stereo not given),-3,7%,11%,8%,4,·
O=C(NC1CCCC1)c1cc(=O)[nH]c2ccccc12,-15,0%,16%,8%,33*,?
COCCN(C(=O)COC(=O)COc1ccc2c(c1)CCC2)c1c(N)n(Cc2ccccc2)c(=O)[nH]c1=O,-2,-3%,0%,11%,7,1%
CCOc1ccccc1NC(=S)NC(=O)CCCOc1ccc(Cl)cc1Cl,-109*,7%,?,-4%,-6,-4%
COc1ccc(OC)c(NC(=O)CC(=O)Nc2ccc3nc4n(c(=O)c3c2)CCCCC4)c1,·,·,7%,9%,6,-1%
Cc1ccc(CNC(=O)c2cn(C)c(=O)c3c2c2ccccc2n3C)o1,-9,6%,15%,0%,-1,14µM*
Cc1occc1-c1nnc(SCC(=O)Nc2ccccc2-c2ccccc2)n1C,-57*,0%,-6%,-9%,-4,5%
COc1cc(/C=C/CN2CCC(C(=O)NC(c3ccc(F)cc3)c3ccc4ccccc4n3)CC2)ccc1OC(C)=O (stereo not given),-110*,-5%,?,10µM*,-26,-5%
Cc1cn2c(=O)c(S(=O)(=O)NCc3ccc(F)cc3)c(C)nc2s1,·,·,0%,6%,-3,32µM*
Cc1ccc(NC(=O)c2cc([N+](=O)[O-])ccc2NCc2cccnc2)cc1Cl,-15,9%,?,?,-8,-5%
